Source: PubChem
LMNA splice mod = changes lamin A minigene splicing in HeLa cells | HeLa LMNA splicing GFP/RFP minigene ratio, 48 h | Potency, µM (titrated, usually from 46.1 µM), without a hit: at the highest dose ratio change, negative = inhibition, usual class: inhibitors | actives 0.01% (n = 200,000) | AID 1487; active means well fitted inhibition curve with a large enough effect in the signal ratio, with a control signal flat, not every such curve was filed as active; inconclusive means small, poorly fitted or top-dose-only effect, or effect the other way, or a change in a side signal; the % refers to the signal ratio; further: potency means the concentration at half of the fitted maximal effect
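Read-out is the ratio of GFP to DsRed2 object intensity, acquired by 488 nm laser-scanning cytometry on HeLa lamin A-EGFP minigene reporter cells. Compound incubation 48 hrs at 37 °C in Opti-MEM with 2% FBS; DMSO 0.5% final.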
HPGD inh = inhibitors of human 15-hydroxyprostaglandin dehydrogenase (HPGD). Potency, µM, for the others: at the highest dose activity change, negative = inhibition, hits mostly inhibitors. purified HPGD, NADH fluorescence kinetic, PGE2 substrate. actives 4.3% (n = 150,000); further: potency means the concentration at half of the fitted maximal effect
Target sequence (P15428 whole entry, looked up): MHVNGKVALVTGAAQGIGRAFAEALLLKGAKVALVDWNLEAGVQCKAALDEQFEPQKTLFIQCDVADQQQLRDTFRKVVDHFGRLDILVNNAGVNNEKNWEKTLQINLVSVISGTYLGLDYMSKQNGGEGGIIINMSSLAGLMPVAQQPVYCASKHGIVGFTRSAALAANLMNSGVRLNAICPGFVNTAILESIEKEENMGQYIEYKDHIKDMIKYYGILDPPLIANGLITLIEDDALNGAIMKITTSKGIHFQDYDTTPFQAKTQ
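NADH formation kinetics: reaction with 30 uM PGE2 and 1 mM NAD+ (final), 20 nM enzyme, Tris-HCl pH 8 with Tween 20, after 15 min compound preincubation at room temperature. Fluorescence change, last versus first of five reads.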
Luc counter = blocks Kinase-Glo luciferase, a counter-screen artifact | Q27757 | Potency, µM (top dose mostly 38.3 µM), for inactives: at the highest dose activity change, negative = inhibition, actives largely listed as inhibitors | actives 0.28% (n = 200,000) | Kinase-Glo luciferase, ATP luminescence, 8 min; active means well fitted inhibition curve with a large enough effect; inconclusive means small, poorly fitted or top-dose-only effect; further: potency means the concentration at half of the fitted maximal effect; nearly all actives have a fitted effect of over 60% in size
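Compounds were added to a substrate mix at pH 7.2 (50 mM imidazole, 10 uM ATP, within the enzyme's linear range), followed by Kinase-Glo detection reagent; luminescence was measured after 8 minutes at ambient temperature.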
IMPase cell inh = cell-permeable inhibitors of inositol monophosphatase (IMPase); P97697; CHO-M1 cells, IP1 accumulation, HTRF TR-FRET ratio; inhibition (IP1 accumulation), % at 46.1 µM; 120,000 tested, under 10 active; AID 901; active means well fitted curve in the direction sought with a large enough effect in the signal ratio, not every such curve was filed as active; inconclusive means small, poorly fitted or top-dose-only effect, or a change in a side signal; inactive means no such curve, though single readings can be large or run the other way; the % refers to the signal ratio;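 further: cells stimulated with carbachol in lithium chloride buffer; plate controls were DMSO basal wells for no effect and reference inhibitor wells for full effect; higher means more IMPase inhibition seen as more IP1 and lower FRET ratio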
Target sequence (P97697 whole entry, looked up): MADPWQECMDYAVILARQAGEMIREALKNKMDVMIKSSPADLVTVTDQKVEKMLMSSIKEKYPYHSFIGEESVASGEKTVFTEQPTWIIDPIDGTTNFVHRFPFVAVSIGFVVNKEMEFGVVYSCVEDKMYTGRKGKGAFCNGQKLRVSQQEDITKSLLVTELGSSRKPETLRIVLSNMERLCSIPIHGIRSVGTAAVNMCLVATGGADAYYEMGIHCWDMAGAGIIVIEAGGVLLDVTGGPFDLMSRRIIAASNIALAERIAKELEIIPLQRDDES
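Cellular IMPase inhibition is scored as a rise in cytosolic IP1, detected by competitive TR-FRET between d2-labelled IP1 and a europium anti-IP1 antibody. M1-expressing CHO cells were stimulated with carbachol for 30 min at 37C, with lithium (50 mM LiCl) present in the buffer.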
PNC inhibitor = inhibitors of perinucleolar compartment assembly; PC3M PTB-GFP, PNC prevalence imaging, 16 h; hits give low values; activity change (PNC), negative = inhibition, % at 10 µM; actives 3.1% (n = 140,000);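 active means readout at or below -70, meaning at least 70% loss of cells showing the perinucleolar compartment, a nuclear body marking cancer cells; inconclusive means readout between -30 and a set limit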;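 further: plate controls were DMSO wells for no effect and camptothecin positive control wells for full effect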
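Read-out is percentage of cells bearing a perinucleolar compartment, from automated 20x imaging of fixed, Hoechst-stained PC3M PTB-GFP cells. Cells were seeded 4 h, then exposed 16 h to compound (23 nl of library stock) in duplicate plates.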
ALDH1A1 inh = inhibitors of human aldehyde dehydrogenase 1A1; P00352; Purified ALDH1A1, NADH fluorescence, propionaldehyde substrate; Potency, µM (series often up to 75.3 µM), for the others: top-dose activity, negative = inhibition, hits mostly inhibitors; actives 7.3% (n = 220,000); AID 1030;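 further: potency means the concentration at half of the fitted maximal effect; plate controls were no enzyme wells and a reference inhibitor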
* hit, by the source's call; ? = inconclusive; / = not tested or not shown; [ ] = another dose, or the depositor's remark. Most compounds without a hit are left out; they make up all but 10% or so of the library. Unless noted, the call rests on the fitted dose curve; in most records, active means well fitted inhibition curve with a large enough effect (not every such curve was filed as active); inconclusive means small, poorly fitted or top-dose-only effect, or another doubt; inactive means no such curve, though single readings can be large or run the other way. Unless noted, on the % scale 0 is the no-effect control and ±100 the full control effect.

SMILES | LMNA splice mod | HPGD inh | Luc counter | IMPase cell inh | PNC inhibitor | ALDH1A1 inh
COC(=O)[C@@]1(Cc2ccc(OC)cc2)[C@H]2c3cc(C(=O)N(C)C)n(Cc4ccc(C)c(F)c4F)c3C[C@H]2CN1C(=O)c1ccccc1 | / | -17% | -6% | / | / | -8%
O=C(Cc1ccccc1)Nc1nc(-c2cccc([N+](=O)[O-])c2)cs1 | -13% | -12% | 1% | -4 | -103* | 4%
COc1ccc(OC)c(NS(=O)(=O)c2ccc(SC)cc2)c1 | ? | -1% | -1% | -4[0.369 µM] | 29 | 18µM*
O=C(Nc1ccccc1)c1ccc(Br)c(S(=O)(=O)N2CCCCC2)c1 | -5%[46 µM] | / | / | / | / | /
CC(C)(C)C1CCc2sc(C(=O)NNC(=O)CCl)cc2C1 (centres undefined) | / | / | 7% | / | / | 3.2µM*
CCOc1ccc(C(=O)NCCC2=CCCCC2)cc1OCC | -5%[46 µM] | / | 2% | / | / | 25µM*
CN(c1ccc(OCC(=O)N2CCCCC2)cc1)S(=O)(=O)c1cccs1 | ? | 14µM* | -3% | -15 | -9 | -6%
Cc1ccnc(N2C(=O)c3ccccc3C2Nc2cccc(C)c2C)c1 (centres undefined) | 2% | -12% | -2% | -8 | -16 | -4%
CC1CCN(C(=S)c2ccc(N(C)C)cc2)CC1 | / | / | 0% | / | / | 13µM*
Cc1nc2cnc(N(C)C)nc2n(CCC#N)c1=O | -6% | / | / | / | / | ?
CCOC(=O)C1=C(N)Oc2ccc(Br)cc2[C@@H]1[C@@H](C#N)C(=O)OCC | / | -22% | 3% | 8 | / | ?
O=C(Cn1cc(S(=O)(=O)Cc2ccccc2)c2ccccc21)Nc1ccccc1 | ? | -14% | -3% | / | -82* | ?
COCc1nnc(NC(=O)CSCc2ccccc2)s1 | 2% | ? | -4% | 12 | 76 | 18µM*
COc1cc(NC(=S)NC(=O)c2cc(C)cc(C)c2)ccc1NC(=O)c1cccs1 | -10% | -18% | 2% | ? | 13 | 14µM*
Cc1ccc(O)c(-c2cc(-c3cccc(Br)c3)n[nH]2)c1 | / | / | -2% | / | / | -4%
CCCCc1cc2c(cn1)=C(OC(=O)C1CCCC1)C(C)(OC(=O)CC)C(=O)C=2 (centres undefined) | ? | -3% | -4%[7.66 µM] | / | / | ?
COC(=O)[C@@H]1C(O)[C@@H](C(=O)OC)[C@H](C)N(C)[C@@H]1C (some centres undefined) | / | -11% | -4%[7.66 µM] | / | / | 8%[13.5 µM]
C=CCn1c(CCNC(=O)c2cccs2)nnc1SCC(=O)c1ccc(Cl)cc1 | 6% | -20% | -4% | 3 | 35 | -5%
COc1ccc(-c2[nH]ncc2CN(C)C(C)c2cccs2)c(F)c1 (centres undefined) | / | / | 5% | / | / | ?
CCOc1ccc(S(=O)(=O)N(CC(=O)Nc2ccc(OC)c(Cl)c2)c2ccccc2)cc1 | / | / | / | 0 | / | /
CCOc1ccc(CNC(=O)C2CCCN(S(=O)(=O)c3ccc4c(ccn4C)c3)C2)cc1 (centres undefined) | 6%[46 µM] | / | / | / | / | /
CCOc1cc2[nH]c(=O)n(Cc3ccc(C(=O)N4CCN(c5cccc(Cl)c5)CC4)cc3)c(=O)c2cc1OCC | -7%[46 µM] | / | / | / | / | /
COC(=O)c1ccc2c(c1)N(CC(=O)Nc1ccc(C)cc1Cl)C(=O)c1ccccc1S2 | -12%[46 µM] | / | / | / | / | /
COc1ccc(-n2c(COc3ccc4c(c3)OCO4)nnc2SCC(=O)O)cc1 | / | / | 7% | / | / | 2.5µM*
O=C(c1cccs1)c1cn(CCOc2ccccc2Cl)c2ccccc12 | / | / | / | 3 | / | /
CCN(CC)CCCNC(=O)c1ccc(N2CCCCC2)c(NS(=O)(=O)c2ccc(C)cc2)c1 | / | / | 0% | / | / | 14µM*
CSc1ccccc1C(=O)NCc1ccc2c(c1)OCO2 | 31% | 0.5µM* | 3% | 7 | 46 | 13%
O=C(Nc1ccccc1)C1=C[C@@H](c2ccc(Br)cc2)C[C@@H](OCCCCO)O1 | / | / | / | / | / | 7.9µM*
CN(C)S(=O)(=O)c1cccc(C(=O)OCC(=O)c2ccc3c(c2)NC(=O)CO3)c1 | -5% | -23% | 2% | 0 | 23 | 22µM*
O=C(NCc1ccco1)c1ccc(N2CCCC2=O)cc1 | ? | 25µM* | -3% | -1 | 18 | -5%
